# Source: PubChem BioAssay (NCATS)
# “And” between values parts separate entries of the source, which are not always exact repeats. Equal entries are not always repeated. A number with no mark means an inactive call. Records with an inconclusive call do not appear. The source made the active and inactive calls. Unless noted, the call rests on the fitted dose curve; in most records, active means well fitted cell-killing curve with a large enough effect; inconclusive means small, poorly fitted or top-dose-only effect, or effect the other way; inactive means flat fitted curve, though single readings scatter.
# Test system: not listed separately
# Experiment: qHTS assay for cell viability of HEK293 cells (AID 743288); further: on the % scale 0 is the no-effect control and ±100 the full control effect; nearly all actives have a fitted effect of over 50% in size
# Conditions: ATP luminescence (CellTiter-Glo), 18 h, hits give low values
# Procedure, shortened: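 The Tox21 protocol used parental HEK293 cells treated for 18 h at 37 C with compounds delivered by pintool; ATP-coupled luminescence after 30 min at room temperature gave viability.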
row,Structure (SMILES),max response
1,CCCCCCC=O,5.62%
2,CCC(C)(C)OC,-19.7%
3,CCCCOCCOCCOCCCC,3.02%
4,c1ccc(Nc2ccccc2)cc1,-6.24% and -7.97%
5,COC(=O)CS,3.47%
6,Cc1ccco1,3.18%
7,CCCCCCCN,9.44%
8,ClCCl,-3.33%
9,CCCCC(=O)N(C)C,-5.96%
10,CCNS(=O)(=O)c1ccc(C)cc1,-4.78%
11,Cc1ccc(Br)cc1,-7.93%
12,C=C(C)OC(C)=O,-0.625%
13,CCCC(Cl)CCCC(Cl)CCC(Cl)CCC(Cl)CCC(Cl)CCCC(Cl)CCC (stereo not given),8.25%
14,OC(CCl)CCl,5.53%
15,CCC=O,1.05%
16,CCCCN(CCO)CCCC,-7.26%
17,CCCCC(C=O)CC (stereo not given),-9.34%
18,Nc1ccccc1S(=O)(=O)O,-1.86%
19,O=C1C=CCCC1,-6.57%
20,CCOCCOCC,0.474%

row,Structure (SMILES),max response
1,Cc1ccc(C#N)cc1,-2.64%
2,O=C(Cl)c1c(Cl)cccc1Cl,0.0079%
3,Cc1ccc(C)o1,-6.28%
4,C=CC(=O)OCCCC,-0.0822%
5,CC(C)C(C)C,2.97%
6,CCCCC(CC)COCC1CO1 (stereo not given),0.479%
7,C=C(C)C(N)=O,-1.33%
8,CC(=O)Nc1ccc(C)cc1,-2.69%
9,CCCC(C)CO (stereo not given),-5.68%
10,O=[N+]([O-])c1ccc(Cl)cc1Cl,0.0931%
11,Cc1ccccc1C(=O)O,-7.38%
12,Cc1ccc2ncccc2c1,-3.3%
13,C=C(C)C(=O)OC,0.0882%
14,COc1ccc(N)c(C)c1,-3.7%
15,Cc1c(N)cccc1[N+](=O)[O-],11.6%
16,O=Cc1ccccc1Cl,-11.9%
17,O=C(O)c1cccc(Cl)c1Cl,6.72%
18,O=[N+]([O-])c1c(Cl)cc(Cl)cc1Cl,8.66%
19,C(=C/c1ccccc1)/c1ccccc1,-10.3%
20,Cc1ccc(Cl)cc1N,3.66%

# Test system: not listed separately
# Experiment: qHTS assay for cell viability of the p53RE-bla HCT-116 cell line (AID 743292); further: on the % scale 0 is the no-effect control and ±100 the full control effect; nearly all actives have a fitted effect of over 55% in size
# Conditions: p53RE-bla HCT-116 viability, ATP luminescence, 16 h; series mostly up to 95 µM; activity change, negative = cytotoxicity: at the top concentration
# Procedure, shortened: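 Viability of compound-treated p53RE-bla HCT-116 cells is taken from ATP-dependent luciferase luminescence. Treatment lasts 16 h at 37 C after a 5 h settling period; detection follows 30 min at room temperature.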
Structure (SMILES),"activity change, negative = cytotoxicity [%]",Potency
CCCCCCC=O,8.34,–
CCC(C)(C)OC,-1.37,–
CCCCOCCOCCOCCCC,-5.58,–
c1ccc(Nc2ccccc2)cc1,–,inactive
COC(=O)CS,2.89,–
Cc1ccco1,4.81,–
CCCCCCCN,6.05,–
ClCCl,-1.92,–
CCCCC(=O)N(C)C,5.11,–
CCNS(=O)(=O)c1ccc(C)cc1,0.632,–
Cc1ccc(Br)cc1,-7.46,–
C=C(C)OC(C)=O,-4.17,–
CCCC(Cl)CCCC(Cl)CCC(Cl)CCC(Cl)CCC(Cl)CCCC(Cl)CCC (stereo not given),6.99,–
OC(CCl)CCl,2.77,–
CCC=O,7.45,–
CCCCN(CCO)CCCC,-0.166,–
CCCCC(C=O)CC (stereo not given),-3.34,–
Nc1ccccc1S(=O)(=O)O,-7.3,–
O=C1C=CCCC1,-1.59,–
CCOCCOCC,1.16,–

Structure (SMILES),"activity change, negative = cytotoxicity [%]",Potency
Cc1ccc(C#N)cc1,7.39,–
O=C(Cl)c1c(Cl)cccc1Cl,-1.72,–
Cc1ccc(C)o1,-5.24,–
C=CC(=O)OCCCC,2.76,–
CC(C)C(C)C,1.45,–
CCCCC(CC)COCC1CO1 (stereo not given),-1.64,–
C=C(C)C(N)=O,-2.94,–
CC(=O)Nc1ccc(C)cc1,5.21,–
CCCC(C)CO (stereo not given),6.77,–
O=[N+]([O-])c1ccc(Cl)cc1Cl,-1.45,–
Cc1ccccc1C(=O)O,-2.75,–
Cc1ccc2ncccc2c1,-2.76,–
C=C(C)C(=O)OC,5.36,–
COc1ccc(N)c(C)c1,1.64,–
Cc1c(N)cccc1[N+](=O)[O-],1.61,–
O=Cc1ccccc1Cl,4.92,–
O=C(O)c1cccc(Cl)c1Cl,6.34,–
O=[N+]([O-])c1c(Cl)cc(Cl)cc1Cl,-1.69,–
C(=C/c1ccccc1)/c1ccccc1,-1.51,–
Cc1ccc(Cl)cc1N,-1.34,–

# Target: Nuclear receptor subfamily 1 group I member 2 (Rattus norvegicus) (UniProt Q9R1A7)
# Sequence (Q9R1A7 whole entry, looked up): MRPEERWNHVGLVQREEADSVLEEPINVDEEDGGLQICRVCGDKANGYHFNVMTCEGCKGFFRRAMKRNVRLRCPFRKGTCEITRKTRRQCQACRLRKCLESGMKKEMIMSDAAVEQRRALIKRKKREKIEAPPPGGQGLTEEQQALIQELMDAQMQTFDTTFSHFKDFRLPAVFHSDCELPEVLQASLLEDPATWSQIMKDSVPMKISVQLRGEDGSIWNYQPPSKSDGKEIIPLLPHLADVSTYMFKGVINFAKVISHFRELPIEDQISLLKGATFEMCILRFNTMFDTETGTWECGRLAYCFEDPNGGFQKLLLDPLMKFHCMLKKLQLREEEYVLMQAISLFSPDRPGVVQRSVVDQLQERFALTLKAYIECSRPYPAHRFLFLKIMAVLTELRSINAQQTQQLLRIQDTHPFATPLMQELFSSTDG
# Experiment: qHTS assay for small molecule activators of the rat pregnane X receptor (rPXR) signaling pathway (AID 651751; call rule not given here; further: 0% is about no effect)
# Conditions: rPXR reporter cells, luciferase (One-Glo), 24 h
row,Structure (SMILES),max response
1,CCCCCCC=O,-7.57%
2,CCC(C)(C)OC,-4.5%
3,CCCCOCCOCCOCCCC,-1.56%
4,c1ccc(Nc2ccccc2)cc1,1.12% and -1.15%
5,COC(=O)CS,-1.83%
6,Cc1ccco1,-0.023%
7,CCCCCCCN,-0.183%
8,ClCCl,1.89%
9,CCCCC(=O)N(C)C,-1.49%
10,CCNS(=O)(=O)c1ccc(C)cc1,2.12%
11,Cc1ccc(Br)cc1,10.2%
12,C=C(C)OC(C)=O,-1.49%
13,CCCC(Cl)CCCC(Cl)CCC(Cl)CCC(Cl)CCC(Cl)CCCC(Cl)CCC (stereo not given),2.04%
14,OC(CCl)CCl,0.333%
15,CCC=O,1.07%
16,CCCCN(CCO)CCCC,1.69%
17,CCCCC(C=O)CC (stereo not given),-0.0559%
18,Nc1ccccc1S(=O)(=O)O,-0.431%
19,O=C1C=CCCC1,0.149%
20,CCOCCOCC,-2.52%

row,Structure (SMILES),max response
1,Cc1ccc(C#N)cc1,3.52%
2,O=C(Cl)c1c(Cl)cccc1Cl,-2.88%
3,Cc1ccc(C)o1,-1.6%
4,C=CC(=O)OCCCC,6.31%
5,CC(C)C(C)C,9.63%
6,CCCCC(CC)COCC1CO1 (stereo not given),9.04%
7,C=C(C)C(N)=O,2.1%
8,CC(=O)Nc1ccc(C)cc1,-0.0412%
9,CCCC(C)CO (stereo not given),0.794%
10,O=[N+]([O-])c1ccc(Cl)cc1Cl,-0.131%
11,Cc1ccccc1C(=O)O,-1.94%
12,Cc1ccc2ncccc2c1,2.4%
13,C=C(C)C(=O)OC,2.17%
14,COc1ccc(N)c(C)c1,7.59%
15,Cc1c(N)cccc1[N+](=O)[O-],-0.458%
16,O=Cc1ccccc1Cl,-0.844%
17,O=C(O)c1cccc(Cl)c1Cl,-3.88%
18,O=[N+]([O-])c1c(Cl)cc(Cl)cc1Cl,9.05%
19,C(=C/c1ccccc1)/c1ccccc1,0.267%
20,Cc1ccc(Cl)cc1N,0.767%
